In PMC5540273 (PLoS ONE, 2017):

Tests used:
Conditions in all cases: concentration: 1 μM, replicates: in singlicate; n = 1
CSNK1A1 = system: CSNK1A1
CSNK1D = system: CSNK1D
CSNK1E = system: CSNK1E
CSNK1G1 = system: CSNK1G1
CSNK1G2 = system: CSNK1G2
CSNK1G3 = system: CSNK1G3
CSNK2A1 = system: CSNK2A1
CSNK2A2 = system: CSNK2A2
CTK = system: T1, CTK
T1 construct: gene MATK

DAPK1 = system: DAPK1
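Further: KINOMEscan kinase panel screen.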

| Structure (SMILES) | %Inh (CSNK1A1) [%] | %Inh (CSNK1D) [%] | %Inh (CSNK1E) [%] | %Inh (CSNK1G1) [%] | %Inh (CSNK1G2) [%] | %Inh (CSNK1G3) [%] | %Inh (CSNK2A1) [%] | %Inh (CSNK2A2) [%] | %Inh (CTK) [%] | %Inh (DAPK1) [%] |
| --- | --- | --- | --- | --- | --- | --- | --- | --- | --- | --- |
| COc1ccc(C2=C(Nc3cccc(C(=O)O)c3)C(=O)NC2=O)cc1 [SB-390765] | 15 | 14 | 0 | 11 | 0 | 3 | 18 | 10 | 43 | 5 |
| O=C(O)COc1ncnc2cc(-c3ccc4[nH]ncc4c3)sc12 | 33 | 0 | 0 | 17 | 10 | 34 | 37 | 20 | 14 | 17 |
| COc1ccccc1-c1ccc2c(NC(=O)C3CC3)n[nH]c2n1 [SB-711239] | 10 | 0 | 2 | 0 | 5 | 11 | 0 | 0 | 0 | 0 |
| O=c1cc(N2CCOCC2)nc2n(Cc3cccc(Cl)c3Cl)ccn12 [GSK2286295] | 27 | 26 | 41 | 10 | 0 | 41 | 2 | 5 | 0 | 8 |
| Cc1c(Cn2ccn3c(=O)cc(N4CCOCC4)nc23)cccc1C(F)(F)F [GSK2289044] | 33 | 6 | 25 | 19 | 5 | 18 | 0 | 3 | 0 | 13 |
| COc1ccc(Nc2nccc(-c3cccc(NC(=O)c4cc5cc(F)ccc5[nH]4)c3)n2)cc1 [GSK1229782] | 0 | 37 | 33 | 13 | 17 | 32 | 8 | 27 | 0 | 0 |
| Cc1ccc(C(=O)Nc2ccc(Nc3ccnc4cc(-c5ccccn5)ccc34)cc2O)cc1.Cl [GW440146] | 0 | 7 | 23 | 0 | 0 | 4 | 0 | 0 | 0 | 0 |
